Compound activity (PubChem)
TDP1 inh: qHTS Assay for Inhibitors of Tyrosyl-DNA Phosphodiesterase (TDP1); Tyrosyl-DNA phosphodiesterase 1 (Homo sapiens), Q9NUW8; recombinant TDP1, AlphaScreen DNA substrate cleavage; Potency, µM (series often up to 130 µM), for inactives: at the highest dose activity change, negative = inhibition, usual class: inhibitors; actives 0.28% (n = 350,000); further: potency means the concentration at half of the fitted maximal effect; on the % scale 0 is the no-effect control and ±100 the full control effect; nearly all actives have a fitted effect of over 40% in size
Target sequence (Q9NUW8 whole entry, looked up): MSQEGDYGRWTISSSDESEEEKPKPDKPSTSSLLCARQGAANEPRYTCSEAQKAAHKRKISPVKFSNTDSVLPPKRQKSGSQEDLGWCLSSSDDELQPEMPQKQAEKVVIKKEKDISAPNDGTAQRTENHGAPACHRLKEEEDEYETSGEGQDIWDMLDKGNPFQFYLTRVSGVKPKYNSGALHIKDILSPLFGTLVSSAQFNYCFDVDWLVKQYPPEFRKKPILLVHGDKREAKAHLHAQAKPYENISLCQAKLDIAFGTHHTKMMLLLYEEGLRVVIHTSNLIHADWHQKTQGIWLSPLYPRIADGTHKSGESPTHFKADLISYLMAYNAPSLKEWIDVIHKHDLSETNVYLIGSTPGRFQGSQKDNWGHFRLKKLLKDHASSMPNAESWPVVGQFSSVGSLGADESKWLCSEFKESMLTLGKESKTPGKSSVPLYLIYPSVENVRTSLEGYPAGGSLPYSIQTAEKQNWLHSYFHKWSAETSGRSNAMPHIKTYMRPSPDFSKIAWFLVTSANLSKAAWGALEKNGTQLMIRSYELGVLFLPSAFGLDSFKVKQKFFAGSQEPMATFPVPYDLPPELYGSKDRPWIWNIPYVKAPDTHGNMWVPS
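Here, a 5' biotin and 3' phosphotyrosine-FITC DNA oligonucleotide reports Tdp1 activity: intact substrate bridges AlphaScreen beads, while cleavage leaves a 3' phosphate and drops signal. All incubations at room temperature.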
TDP1 cell noCPT: qHTS for Inhibitors of human tyrosyl-DNA phosphodiesterase 1 (TDP1): qHTS in cells in absence of CPT. DT40 Tdp1-/- hTDP1 cells, no CPT, ATP luminescence, 48 h. AID 686978, 2013. actives 15% (n = 420,000). Potency, µM (series often up to 46.2 µM), inactives show top-dose activity change, negative = growth inhibition, actives largely listed as inhibitors; further: potency means the concentration at half of the fitted maximal effect; on the % scale 0 is the no-effect control and ±100 the full control effect; nearly all actives have a fitted effect of over 55% in size
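Camptothecin absent (DMSO only). Human TDP1-complemented DT40 knockout cells, 400 cells/well, 37 °C for minimum 48 hr; ATP measured via CellTiter-Glo, 30 min dark incubation, luminescence.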
miR-21 act: qHTS Assay for Modulators of miRNAs and/orActivators of miR-21; Potency, µM (doses to about 38.3 µM), without a hit: top-dose activity change, positive = activation, usual class: activators; HeLa miR-21 FLuc reporter, luciferase, 48 h; 340,000 tested, under 10 active;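 further: % of control where 0% means no effect; miR-21 action dims this reporter so a rising signal means less miR-21 action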
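HeLa miR-21-FLuc reporter line, endogenous miR-21; 2000 cells/well in DMEM/10% FBS; compound titration up to ~40uM final, 48 h, 37 degree Celsius; luciferase detection reagent, 15 min lysis, CCD luminescence.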
DT40 TDP1 CPT: qHTS for Inhibitors of human tyrosyl-DNA phosphodiesterase 1 (TDP1): qHTS in cells in presence of CPT; chicken DT40 Tdp1-/-;hTDP1 cells + 20 nM CPT, ATP luminescence, 48 h; Potency, µM (titrated, usually from 46.2 µM), without a hit: top-dose activity change, negative = growth inhibition, usual class: inhibitors; actives 12% (n = 420,000); AID 686979, 2013; further: potency means the concentration at half of the fitted maximal effect; on the % scale 0 is the no-effect control and ±100 the full control effect; nearly all actives have a fitted effect of over 55% in size
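Chicken DT40 Tdp1-/- cells complemented with human TDP1, 400 cells/well, exposed to compounds plus 20 nM camptothecin for at least 48 h at 37 C; viability read as ATP content by CellTiter-Glo luminescence.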
uPA generation: qHTS for Inhibitors of Cell Surface uPA Generation; cell surface uPA generation assay, qHTS; Potency, µM (titrated, usually from 38.3 µM), inactives show at the highest dose activity change, negative = inhibition, usual class: inhibitors; actives 0.31% (n = 330,000); AID 540303, 2011; active means well fitted inhibition curve with a large enough effect; inconclusive means small, poorly fitted or top-dose-only effect; inactive means no such curve, though single readings can be large or run the other way; tested in mouse RAW 264.7 cells; further: potency means the concentration at half of the fitted maximal effect; on the % scale 0 is the no-effect control and ±100 the full control effect; nearly all actives have a fitted effect of over 55% in size
Numbers without * were called inactive; ? = inconclusive; . = not tested or not shown; [ ] = dose if it differs, or a comment. In the library only some 16% were active in any assay of this set; here they are far more common. Unless noted, the call rests on the fitted dose curve; in most records, active means well fitted curve in the direction sought with a large enough effect; inconclusive means small, poorly fitted or top-dose-only effect, or another doubt; inactive means no such curve, though single readings can be large; an effect the other way counts as inactive or inconclusive.

SMILES	TDP1 inh	TDP1 cell noCPT	miR-21 act	DT40 TDP1 CPT	uPA generation
CCC1(CCC(C)C)C(=O)NC(=S)NC1=O	.	-5.1%	.	6.8%	5.5%
COc1cccc(C(=O)C2CCCN(C3CCOCC3)C2)c1 (stereo unspecified)	7.4%	-5.6%	-0.1%	4.7%	-92.5%
O=C1C=CC2C3C(=O)N(c4ccccc4)C(=O)C3C1N2Cc1ccccc1 (stereo unspecified)	.	2.31µM*	.	2.06µM*	-1.4%
COc1cc2c(c(OC)c1OC)-c1ccc(O)c(=O)cc1C(NC(C)=O)CC2 (stereo unspecified)	9.7%[56.1 µM]	0.0651µM*	23.8%	0.0259µM*	-3.7%
CSc1ncc(/C=C2/C(=O)NC(=O)N(C3CCCCC3)C2=O)cn1	-2.9%	7.0%	-3.5%	-2.3%	-0.3%
O=C1NC(=O)C(=Cc2ccc(OCCOc3ccc([N+](=O)[O-])cc3)cc2)C(=O)N1	0.5%	?	-6.1%	?	3.3%
Cn1c(=O)oc2cc(S(=O)(=O)NCCC(=O)NCCc3ccc(Cl)cc3)ccc21	3.3%	-26.0%	0.5%	?	.
O=C1CN=C(c2ccccc2)c2cc(Br)ccc2N1	.	?	-3.5%	11.4%	-7.0%
Nc1c2c(nc3sc4c(c13)CCCC4)CCCC2	-3.5%	?	-1.9%	?	-8.5%
CC(C)C[C@H]1CN([C@@H](CC(C)C)CN2CCCC2CN2C(=S)NC[C@@H]2Cc2ccc(O)cc2)C(=S)N1CC1CCCCCC1 (stereo partly specified)	.	18.4µM*	.	18.4µM*	21.7%
CC12CC(=O)C3C(CCC4CC=CCC43C)C1CCC2=O (stereo unspecified)	.	?	.	12.6%	7.3%
CC(=O)C1CCC2C3CCC4=CC(=O)CC[C@@]4(C)C3CC[C@]12C (stereo partly specified)	13.0%[56.1 µM]	14.6µM*	.	13µM*	.
CC(C)c1c(C(=O)N(C)Cc2cccc3ncccc23)cnn1-c1nccc(-c2ccccc2F)n1	.	8.2µM*	.	4.11µM*	.
Cc1ccc2c(c1)C1CN(C)CCC1N2C(=O)COc1ccc(N(C)S(=O)(=O)c2cccs2)cc1 (stereo unspecified)	4.8%	?	-2.2%	-27.8%	-1.5%
O=C(O)c1sc2cc(Cl)ccc2c1Cl	.	.	-0.5%	.	.
CC(c1ccccc1)n1cncc1C(=O)O (stereo unspecified)	22.4µM*	-0.2%	-2.7%	-5.1%	5.4%
COCCOc1ccc(C(F)(F)F)cc1NC(=O)CN1C(=O)NC2(CCCc3ccccc32)C1=O (stereo unspecified)	0.3%	25.9µM*	.	?	0.7%
CC(C)CCOP(=O)(c1ccc(N(C)C)cc1)C(O)c1ccc(C(C)C)cc1 (stereo unspecified)	.	20.6µM*	15.5%	?	6.5%
Cc1cccc(N2C(=O)NC(=O)/C(=C/c3ccc([N+](=O)[O-])o3)C2=O)c1	.	?	-2.5%	?	1.2%
O=C(CCc1ccc(O)cc1)N1C[C@H]2C[C@@H](C1)c1cccc(=O)n1C2	.	1.6%	1.1%	6.4%	-0.1%
O=C(O)CCl	7.0%	.	.	.	.
COc1ccc(CCN)cc1	11.0%	-19.8%	.	-18.7%	.
NP(=O)(OCCCc1ccccc1)Oc1ccccc1 (stereo unspecified)	.	-20.3%	-3.6%	-17.8%	2.6%
O=C(NCc1ccc(Cl)cc1)C(=O)NCC(c1cccnc1)N1CCN(c2ccccc2)CC1 (stereo unspecified)	3.9%	7.31µM*	-11.0%	9.2µM*	.
CC1CN(c2ccc([N+](=O)[O-])c3cccnc23)CC(C)N1 (stereo unspecified)	2.0%	23.1µM*	-9.2%	-21.3%	0.7%
COc1ccccc1CN1CCCC(C(=O)c2ccccc2SC)C1 (stereo unspecified)	2.4%	20.6µM*	14.7%	13µM*	4.5%
O=C(NCc1cccnc1)c1ccc(-c2ccc(F)c(F)c2)c2ccoc12	.	4.61µM*	.	5.8µM*	.
